Test results reported in PubChem BioAssay (NCATS).
“And” between values parts separate entries of the source, which are not always exact repeats. Equal entries are not always repeated. Results filed as inconclusive are left out. More than one record can exist for a structure, and the calls need not agree. The source made the active and inactive calls. Unless noted, the call rests on the fitted dose curve; in most records, active means well fitted curve in the direction sought with a large enough effect; inconclusive means small, poorly fitted or top-dose-only effect, or another doubt; inactive means no such curve, though single readings can be large; an effect the other way counts as inactive or inconclusive.

Key:
[1] = biological target: Lysosomal acid glucosylceramidase (Homo sapiens) (UniProt P04062); assay: Glucocerebrosidase-p2 (AID 348; in the data active means potency below about 10 µM; further: potency means the concentration at half of the fitted maximal effect); conditions: purified GBA, blue fluorogenic substrate, 40 min
Lysosomal acid glucosylceramidase (Homo sapiens), sequence (P04062 whole entry, looked up): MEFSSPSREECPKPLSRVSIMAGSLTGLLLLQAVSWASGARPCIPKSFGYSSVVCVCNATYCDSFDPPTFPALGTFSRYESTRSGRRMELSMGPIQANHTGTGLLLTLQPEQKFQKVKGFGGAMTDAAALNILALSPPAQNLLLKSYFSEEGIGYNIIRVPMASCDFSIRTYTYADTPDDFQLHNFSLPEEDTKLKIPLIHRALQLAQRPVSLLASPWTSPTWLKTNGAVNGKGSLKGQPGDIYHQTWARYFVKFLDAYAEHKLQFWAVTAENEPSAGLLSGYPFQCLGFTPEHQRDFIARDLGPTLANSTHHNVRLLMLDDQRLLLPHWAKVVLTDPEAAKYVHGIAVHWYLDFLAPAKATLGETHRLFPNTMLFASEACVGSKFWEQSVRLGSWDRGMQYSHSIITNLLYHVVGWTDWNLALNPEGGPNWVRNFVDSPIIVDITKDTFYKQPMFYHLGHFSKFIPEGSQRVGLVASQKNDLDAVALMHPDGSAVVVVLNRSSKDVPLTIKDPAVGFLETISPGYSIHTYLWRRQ
Method in brief: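 Compounds titrated from 0.6 nM upwards against 0.2 nM enzyme in pH 5.9 citric acid/KH2PO4, taurocholate, tween-20; blue fluorogenic substrate 80 uM, 40 min room temperature, stopped and read Ex 365/Em 440 for AC50.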

[2] = biological target: Cytochrome P450 1A2 (Homo sapiens) (UniProt P05177); assay: p450-cyp1a2 (AID 410; calls by dose curve; further: potency means the concentration at half of the fitted maximal effect)
Cytochrome P450 1A2 (Homo sapiens), sequence (P05177 whole entry, looked up): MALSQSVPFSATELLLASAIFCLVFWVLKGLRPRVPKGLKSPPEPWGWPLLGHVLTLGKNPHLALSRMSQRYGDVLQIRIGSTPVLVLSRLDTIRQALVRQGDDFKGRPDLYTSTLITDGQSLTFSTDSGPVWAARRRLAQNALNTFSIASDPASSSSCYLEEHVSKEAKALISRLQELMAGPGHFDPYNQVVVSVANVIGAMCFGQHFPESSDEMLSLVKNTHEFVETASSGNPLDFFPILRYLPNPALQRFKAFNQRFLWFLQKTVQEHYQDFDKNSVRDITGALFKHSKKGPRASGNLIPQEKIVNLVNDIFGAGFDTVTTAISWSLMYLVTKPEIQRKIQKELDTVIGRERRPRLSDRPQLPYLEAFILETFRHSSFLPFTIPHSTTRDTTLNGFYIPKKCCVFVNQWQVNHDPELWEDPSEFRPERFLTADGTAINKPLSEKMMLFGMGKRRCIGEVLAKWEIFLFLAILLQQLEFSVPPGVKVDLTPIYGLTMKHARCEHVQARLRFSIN
Method in brief: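 Luminescent readout of luciferin formed from Luciferin-ME by human CYP1A2; data normalized against complete inhibition by 57 uM furafylline. Enzyme 20nM, substrate 100uM at Km, 100mM KPO4 buffer, 60 min reaction at room temperature.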

[3] = NFAT Signaling Pathway (AID 444; active means well fitted curve in either direction with a large enough effect, not every such curve was filed as active;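 further: carbachol stimulus at about its EC50 of 1 µM final; on the % scale 0 is the no-effect control and ±100 the full control effect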); conditions: Jurkat NFAT-bla M1, carbachol, beta-lactamase ratio, 5 h; at 7.69 µM (top of the series) unless noted
Method in brief: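 Jurkat cells carrying an NFAT-driven β-lactamase reporter and co-transfected muscarinic M1 receptor were treated with compound plus carbachol (1 uM final, an EC50 level) for 5 h at 37 °C. CCF4 loading followed for 1 h at RT; 460/530 nm ratio gave %activity.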

[4] = Stat Signaling Pathway (AID 446; active means well fitted curve in either direction with a large enough effect, not every such curve was filed as active;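 further: ME-180 cervical cancer cells given 40 pM IL-6 alongside compound; SIE-controlled beta-lactamase reporter measured as 460/530 nm FRET emission ratio; on the % scale 0 is the no-effect control and ±100 the full control effect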); conditions: ME-180 SIE beta-lactamase reporter, IL-6 stimulated, 5 h; at 7.69 µM (top of the series) unless noted
Method in brief: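 IL-6/STAT signaling read in ME-180 cells via an SIE beta-lactamase reporter. Stimulus was 40 pM IL-6 (its AC50) for 5 hrs, so both activation and inhibition register.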

[5] = biological target: Glucocorticoid receptor (Homo sapiens) (UniProt P04150); assay: GR-GFP Redistribution (AID 450;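 active means compounds whose dose series gives a full or clear partial fitted curve of increased nuclear translocation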; further: potency means the concentration at half of the fitted maximal effect); conditions: U2OS GR-GFP nuclear translocation, laser cytometry, 2 h
Glucocorticoid receptor (Homo sapiens), sequence (P04150 whole entry, looked up, the tested form may be a part): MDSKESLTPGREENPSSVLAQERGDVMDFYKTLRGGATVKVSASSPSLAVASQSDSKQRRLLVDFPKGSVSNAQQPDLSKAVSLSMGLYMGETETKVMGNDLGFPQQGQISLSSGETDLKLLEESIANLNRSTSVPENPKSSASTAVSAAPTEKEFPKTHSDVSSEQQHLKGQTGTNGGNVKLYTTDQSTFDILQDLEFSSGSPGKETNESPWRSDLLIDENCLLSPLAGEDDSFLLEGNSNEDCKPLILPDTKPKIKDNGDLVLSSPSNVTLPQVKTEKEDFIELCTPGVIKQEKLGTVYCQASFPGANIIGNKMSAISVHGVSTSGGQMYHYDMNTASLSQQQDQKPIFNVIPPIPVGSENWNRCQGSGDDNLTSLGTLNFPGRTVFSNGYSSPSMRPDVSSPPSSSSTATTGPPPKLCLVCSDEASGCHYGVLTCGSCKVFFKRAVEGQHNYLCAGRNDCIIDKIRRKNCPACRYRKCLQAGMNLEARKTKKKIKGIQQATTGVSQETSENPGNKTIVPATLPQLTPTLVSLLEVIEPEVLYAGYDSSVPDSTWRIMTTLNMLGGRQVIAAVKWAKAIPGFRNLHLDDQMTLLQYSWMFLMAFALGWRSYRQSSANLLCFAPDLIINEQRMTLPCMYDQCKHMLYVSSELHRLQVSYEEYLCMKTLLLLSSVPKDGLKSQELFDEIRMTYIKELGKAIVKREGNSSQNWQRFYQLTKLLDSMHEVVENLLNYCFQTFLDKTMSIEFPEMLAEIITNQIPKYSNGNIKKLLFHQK

[6] = biological target: Glucocorticoid receptor (Homo sapiens) (UniProt P04150); assay: GR-EFC Redistribution (AID 451; calls by dose curve; further: potency means the concentration at half of the fitted maximal effect); conditions: CHO-K1 GR-EFC translocation, beta-gal luminescence, 2 h
Method in brief: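 CHO-K1 cells stably expressing nuclear-localized β-gal enzyme acceptor and GR fused C-terminally to the enzyme donor fragment; ligand-driven nuclear translocation restores β-gal by complementation. Compounds titrated up to 46 uM final, 2 h at 37 °C; luminescence read.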

[7] = biological target: Mitogen-activated protein kinase 10 (Mus musculus) (UniProt Q61831); assay: JNK3 AlphaScreen Assay (AID 530; active means well fitted curve in either direction with a large enough effect, not every such curve was filed as active;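 further: kinase came from lysate of stimulated human HepG2 cells; signal reports phosphorylation of biotinylated GST-cJun 1-79 at Ser73 with 10 µM ATP; on the % scale 0 is the no-effect control and ±100 the full control effect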)
Method in brief: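 Inhibitors reduce antibody binding to phosphorylated biotin-cJun, lowering AlphaScreen luminescence. Lysates from HepG2 cells pre-activated by IL-1beta plus TNF-alpha supplied JNK3; compounds were titrated.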

[8] = biological target: 3',5'-cyclic-AMP phosphodiesterase 4B (Homo sapiens) (UniProt Q07343); assay: qHTS Assay for Inhibitors of PDE-IV (AID 607; active means well fitted activation curve with a large enough effect in the main read-out, with a control signal flat, not every such curve was filed as active; further: % of control where 0% means no effect)
Method in brief: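 Live HEK293 cells with a modified cyclic nucleotide-gated (CNG) channel report intracellular cAMP via membrane-potential dye fluorescence (ex 535/em 590 nm). Endogenous PDE-IV was targeted. Compounds were tested at up to 22.9 uM final; RO 20-1724 100 uM served as control.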

[9] = biological target: Cytochrome P450 3A4 (Homo sapiens) (UniProt P08684); assay: qHTS Assay for Inhibitors and Substrates of Cytochrome P450 3A4 (AID 884); further: nearly all actives have a fitted effect of over 50% in size; further: potency means the concentration at half of the fitted maximal effect
Cytochrome P450 3A4 (Homo sapiens), sequence (P08684 whole entry, looked up): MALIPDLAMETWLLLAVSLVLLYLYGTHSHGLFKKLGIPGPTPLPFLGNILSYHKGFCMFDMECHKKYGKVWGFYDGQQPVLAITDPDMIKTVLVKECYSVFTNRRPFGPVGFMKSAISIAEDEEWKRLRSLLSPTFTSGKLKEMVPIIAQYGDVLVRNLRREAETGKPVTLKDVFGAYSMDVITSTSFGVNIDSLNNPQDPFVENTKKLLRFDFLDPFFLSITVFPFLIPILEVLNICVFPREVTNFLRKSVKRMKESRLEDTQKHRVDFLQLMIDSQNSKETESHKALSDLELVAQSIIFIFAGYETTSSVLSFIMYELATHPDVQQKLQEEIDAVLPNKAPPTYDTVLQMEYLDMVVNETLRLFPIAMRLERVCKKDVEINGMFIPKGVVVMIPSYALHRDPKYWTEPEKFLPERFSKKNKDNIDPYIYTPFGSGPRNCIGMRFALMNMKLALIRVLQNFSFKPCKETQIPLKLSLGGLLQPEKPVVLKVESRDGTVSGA
Method in brief: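 20 nM human CYP3A4 with 25 uM Luciferin-PPXE (at KM) in 200 mM KPO4, preincubated 10 min with compound; NADPH regeneration started a 60 min RT reaction. Luciferin detected by luminescence, normalized to 57 uM ketoconazole as full inhibition.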

[10] = biological target: Cytochrome P450 3A4 (Homo sapiens) (UniProt P08684); assay: qHTS Assay for Activators of Cytochrome P450 3A4 (AID 885); further: nearly all actives have a fitted effect of over 65% in size; further: potency means the concentration at half of the fitted maximal effect
Method in brief: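 Quantitative HTS format: compounds preincubated with 20nM human CYP3A4 and Luciferin-PPXE substrate at KM, reaction started by NADPH regeneration, stopped after 60 min, luciferase luminescence read 20 min later.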

[11] = qHTS Assay for Lipid Storage Modulators (AID 1519; calls by dose curve); conditions: Drosophila S3 cells, BODIPY lipid droplet/cell ratio, laser cytometry, cells loaded with oleic acid; for activity change, negative = inhibition: at 57.5 µM (top of the series)
Method in brief: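 Cells seeded at 5,000 per well were treated with compounds over a concentration series and loaded with oleic acid (400 uM, as added). Lipid droplet fluorescence (488 nm excitation, 500-530 nm channel) was read by laser-scanning cytometry and normalized to 20 uM Triacsin C.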

[12] = biological target: Rap guanine nucleotide exchange factor 3 (Homo sapiens) (UniProt O95398); assay: Confirmatory qHTS for antagonist of cAMP-regulated guanine nucleotide exchange factor 3 (EPAC1) (AID 1645880);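 further: plate controls were DMSO only for no effect and full effect of the ATA control for full effect; nearly all actives have a fitted effect of over 55% in size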
Rap guanine nucleotide exchange factor 3 (Homo sapiens), sequence (O95398 whole entry, looked up): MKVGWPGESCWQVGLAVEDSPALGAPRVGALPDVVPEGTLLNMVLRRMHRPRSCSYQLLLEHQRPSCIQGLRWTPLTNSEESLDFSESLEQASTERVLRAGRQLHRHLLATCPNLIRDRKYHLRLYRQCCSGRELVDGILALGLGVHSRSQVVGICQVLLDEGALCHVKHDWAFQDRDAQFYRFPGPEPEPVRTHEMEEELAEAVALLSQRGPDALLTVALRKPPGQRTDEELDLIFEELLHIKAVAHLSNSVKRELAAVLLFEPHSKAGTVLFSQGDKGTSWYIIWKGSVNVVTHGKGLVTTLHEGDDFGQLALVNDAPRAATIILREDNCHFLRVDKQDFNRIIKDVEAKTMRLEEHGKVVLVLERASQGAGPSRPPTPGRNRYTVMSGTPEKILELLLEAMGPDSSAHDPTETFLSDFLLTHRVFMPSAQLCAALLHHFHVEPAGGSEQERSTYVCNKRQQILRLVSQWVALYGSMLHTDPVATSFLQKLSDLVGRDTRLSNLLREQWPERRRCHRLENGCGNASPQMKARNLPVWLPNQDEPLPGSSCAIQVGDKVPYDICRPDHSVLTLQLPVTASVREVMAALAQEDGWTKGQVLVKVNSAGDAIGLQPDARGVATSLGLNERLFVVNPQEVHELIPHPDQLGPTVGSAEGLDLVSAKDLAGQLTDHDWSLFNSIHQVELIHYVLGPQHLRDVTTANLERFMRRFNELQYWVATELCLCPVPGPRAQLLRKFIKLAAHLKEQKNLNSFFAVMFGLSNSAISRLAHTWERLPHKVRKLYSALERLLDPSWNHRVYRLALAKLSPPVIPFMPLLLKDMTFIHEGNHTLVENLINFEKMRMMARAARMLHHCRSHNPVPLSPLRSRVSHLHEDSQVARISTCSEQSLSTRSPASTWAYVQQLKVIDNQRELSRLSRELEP
Method in brief: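 Nucleotide exchange uses 100 nM EPAC1, 250 nM RAP1B-BODIPY-GDP and 50 uM GDP, with compounds in a concentration-titration series. After 5 min at room temperature, fluorescence (480 nm ex/540 nm em) is read every 5 min for 30 min. Data are normalized to control ATA and DMSO.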

[13] = biological target: Rap guanine nucleotide exchange factor 3 (Homo sapiens) (UniProt O95398); assay: Confirmatory qHTS for agonist of cAMP-regulated guanine nucleotide exchange factor 3 (EPAC1) (AID 1645881); further: nearly all actives have a fitted effect of over 75% in size; further: potency means the concentration at half of the fitted maximal effect;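 on activation: EPAC1 catalysed release of BODIPY-GDP from Rap1B seen as fluorescence loss; 100% = effect of cAMP agonist control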
[14] = biological target: Rap guanine nucleotide exchange factor 4 (Homo sapiens) (UniProt Q8WZA2); assay: Confirmatory qHTS for agonist of cAMP-regulated guanine nucleotide exchange factor 4 (EPAC2) (AID 1645884);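 further: nucleotide exchange releases bodipy-GDP from Rap1 and this lowers its fluorescence; nearly all actives have a fitted effect of over 65% in size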; further: potency means the concentration at half of the fitted maximal effect
Rap guanine nucleotide exchange factor 4 (Homo sapiens), sequence (Q8WZA2 whole entry, looked up): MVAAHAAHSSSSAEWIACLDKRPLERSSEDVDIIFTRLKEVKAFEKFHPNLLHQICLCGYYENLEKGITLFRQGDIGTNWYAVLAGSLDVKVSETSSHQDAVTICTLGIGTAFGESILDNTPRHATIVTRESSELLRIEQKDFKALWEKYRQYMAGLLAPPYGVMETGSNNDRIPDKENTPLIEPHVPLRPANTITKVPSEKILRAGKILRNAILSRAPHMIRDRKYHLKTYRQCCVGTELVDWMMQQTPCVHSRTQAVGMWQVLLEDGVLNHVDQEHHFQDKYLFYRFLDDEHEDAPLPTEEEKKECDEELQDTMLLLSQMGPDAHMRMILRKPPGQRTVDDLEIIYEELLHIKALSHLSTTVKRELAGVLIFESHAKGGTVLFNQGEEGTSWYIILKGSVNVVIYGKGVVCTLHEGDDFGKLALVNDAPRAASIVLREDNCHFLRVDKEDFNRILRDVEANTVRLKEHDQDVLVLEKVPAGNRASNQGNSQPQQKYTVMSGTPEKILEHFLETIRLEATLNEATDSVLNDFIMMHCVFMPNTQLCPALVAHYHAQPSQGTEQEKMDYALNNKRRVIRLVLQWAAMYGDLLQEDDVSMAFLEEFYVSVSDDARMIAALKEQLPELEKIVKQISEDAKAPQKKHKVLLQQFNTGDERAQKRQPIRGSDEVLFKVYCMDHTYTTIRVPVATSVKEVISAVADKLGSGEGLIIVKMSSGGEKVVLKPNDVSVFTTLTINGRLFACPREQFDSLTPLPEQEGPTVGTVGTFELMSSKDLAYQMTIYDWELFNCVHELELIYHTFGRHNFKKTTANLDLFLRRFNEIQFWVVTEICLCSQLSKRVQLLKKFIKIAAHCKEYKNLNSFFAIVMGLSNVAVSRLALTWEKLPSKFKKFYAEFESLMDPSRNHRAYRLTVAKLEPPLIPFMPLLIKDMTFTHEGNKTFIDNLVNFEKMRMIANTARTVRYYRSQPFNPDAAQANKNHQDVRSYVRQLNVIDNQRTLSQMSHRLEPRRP

[15] = biological target: Rap guanine nucleotide exchange factor 4 (Homo sapiens) (UniProt Q8WZA2); assay: Confirmatory qHTS for antagonist of cAMP-regulated guanine nucleotide exchange factor 4 (EPAC2) (AID 1645885); further: nearly all actives have a fitted effect of over 25% in size; further: potency means the concentration at half of the fitted maximal effect
[16] = Confirmation and Secondary Assay for Modulators of Hemoglobin Beta Chain Splicing at IVS2 654 locus (AID 910);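 further: per-well total GFP intensity by laser scanning cytometry after 2-day treatment; % of control where 0% means no effect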
Method in brief: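 HeLa cells stably carrying EGFP interrupted by mutant beta-globin IVS2-654 intron (CMV-driven) were treated with compound for 2 days at 37C; corrected splicing was scored as total peak GFP intensity per well (488 nm excitation, 500-520 nm emission).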

[17] = Confirmation and Secondary Assay for Modulators of Hemoglobin Beta Chain Splicing at IVS2 705 locus (AID 930);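 further: HeLa cells stably expressing the EGFP-705 splicing reporter; GFP fluorescence per well restored by corrected splicing of the IVS2-705 intron in EGFP; % of control where 0% means no effect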
Method in brief: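 Stable HeLa line with EGFP disrupted by mutant beta-globin intron 2 (705). Overnight attachment, then 2 days of compound at 37C, 5% CO2. Signal: peak GFP intensity summed over objects 5-250 µm.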

[18] = biological target: Ubiquitin carboxyl-terminal hydrolase 1 (Homo sapiens) (UniProt O94782); assay: Inhibitors of USP1/UAF1: Pilot qHTS (AID 504865);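 further: rhodamine fluorescence freed from ubiquitin-rhodamine substrate followed over time; top concentration of the series differs between compounds; on the % scale 0 is the no-effect control and ±100 the full control effect; nearly all actives have a fitted effect of over 35% in size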
Ubiquitin carboxyl-terminal hydrolase 1 (Homo sapiens), sequence (O94782 whole entry, looked up): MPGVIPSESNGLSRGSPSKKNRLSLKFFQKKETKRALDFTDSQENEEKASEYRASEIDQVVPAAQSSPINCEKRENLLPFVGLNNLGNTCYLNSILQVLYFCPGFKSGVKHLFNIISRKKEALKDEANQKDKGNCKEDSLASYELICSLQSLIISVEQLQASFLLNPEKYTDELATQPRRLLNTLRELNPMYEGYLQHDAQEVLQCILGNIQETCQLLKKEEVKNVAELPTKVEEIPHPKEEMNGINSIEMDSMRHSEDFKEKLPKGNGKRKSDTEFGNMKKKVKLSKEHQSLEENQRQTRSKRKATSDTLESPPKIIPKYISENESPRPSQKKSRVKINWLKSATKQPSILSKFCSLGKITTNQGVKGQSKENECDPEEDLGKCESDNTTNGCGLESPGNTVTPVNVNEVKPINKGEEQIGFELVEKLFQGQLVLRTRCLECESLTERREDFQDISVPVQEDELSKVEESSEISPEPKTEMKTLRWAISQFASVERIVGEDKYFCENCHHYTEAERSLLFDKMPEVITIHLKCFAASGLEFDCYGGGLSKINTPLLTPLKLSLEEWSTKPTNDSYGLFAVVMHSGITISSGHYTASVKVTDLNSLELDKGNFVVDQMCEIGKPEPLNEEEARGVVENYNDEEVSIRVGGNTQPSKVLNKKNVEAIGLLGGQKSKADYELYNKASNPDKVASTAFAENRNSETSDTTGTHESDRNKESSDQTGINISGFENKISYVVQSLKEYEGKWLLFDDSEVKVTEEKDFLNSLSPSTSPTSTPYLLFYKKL
Method in brief: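 Enzyme-free wells gave the negative control, while test wells held 1nM USP1/UAF1 preincubated with compound for 15 min at room temperature. Ub-Rho at 150nM final started the reaction, and fluorescence at 480/540 nm was recorded kinetically.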

[19] = AP1 Signaling Pathway (AID 357; active means well fitted curve in either direction with a large enough effect, not every such curve was filed as active;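 further: ME-180 reporter cells stimulated with EGF at its EC50 level; on the % scale 0 is the no-effect control and ±100 the full control effect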); conditions: ME-180 (cervical carcinoma) AP-1-bla reporter, EGF-induced, beta-lactamase ratio, 5 h; at 7.69 µM (top of the series) unless noted
Method in brief: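 Beta-lactamase reporter under AP-1 response element, ME-180 background. Stimulus: EC50 EGF. Compound exposure 5 h, 37 °C. Detection: CCF4, 2.5 h RT, 460/530 nm. Values: AC50 from titration.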

[20] = measured here: cell count channel max response
[21] = measured here: lipid channel max response

COc1ccc(-c2nc3cnc(Nc4cccc(OC)c4)nc3n(CCC#N)c2=O)cc1
16.5%: max response [11, 20]
-2.36%: max response [11, 21]
active: Potency [2] 6.31 µM | Potency [9] 3.98 µM | Potency [13] 70.6 µM | Potency [14] 70.6 µM
inactive: Potency [1] > 11.4 µM | activity change, negative = inhibition [3] -19.2% | activity, negative = inhibition [4] -10% | Potency [5] > 9.22 µM | Potency [6] > 46 µM | Potency [7] | Potency [8] | Potency [10] | activity change, negative = inhibition [11] -18.1% | Potency [12] | Potency [15]

CC1=CC2C(CC1=O)C(C)=CCC2C(C)C (centres undefined)
5.28%: max response [11, 21]
inactive: Potency [9] | Potency [16] | outcome [17] | activity change, negative = inhibition [11] 1.38% | Potency [18] | Potency [12] | Potency [13] | Potency [14]
active: Potency [15] 39.3 µM
3.62%: max response [11, 20]

N[C@H](C(=O)O)C(O)C(O)C(O)CO (some centres undefined)
-0.517%: max response [11, 20]
inactive: Potency [9] | Potency [16] | outcome [17] | activity change, negative = inhibition [11] 2.74% | Potency [18] | Potency [12] | Potency [13] | Potency [14] | Potency [15]
3.07%: max response [11, 21]

COc1ccc2c(c1)OC/C(=C/c1ccc(O)c(O)c1)C2=O
0.529%: max response [11, 20]
11.7%: max response [11, 21]
active: Potency [9] 31.6 µM
inactive: Potency [10] | Potency [16] | outcome [17] | activity change, negative = inhibition [11] 9.34% | Potency [18] | Potency [13] | Potency [14] | Potency [15]

CN(Cc1ccco1)c1nc(-c2ccccc2Cl)nc2ccccc12
inactive: activity change, negative = inhibition [19] 16.9% | activity change, negative = inhibition [3] -23.4% | activity, negative = inhibition [4] 21.7% | Potency [5] > 46 µM | Potency [6] > 46 µM | Potency [7] | Potency [16] | outcome [17] | activity change, negative = inhibition [11] 11.9% | Potency [12] | Potency [13] | Potency [14]
14.1%: max response [11, 20]
24.3%: max response [11, 21]

CC(=O)OC1CC2C(C)(C)CCC(=O)[C@@]2(C)C2CC[C@@]3(C)C(c4ccoc4)OC(=O)C4OC43[C@]12C (some centres undefined)
3.26%: max response [11, 21]
0.203%: max response [11, 20]
inactive: Potency [9] | Potency [16] | outcome [17] | activity change, negative = inhibition [11] 2.56% | Potency [12] | Potency [13] | Potency [14] | Potency [15]

CC(=O)OC1CC[C@]2(C)C(CC(OC(C)=O)[C@@]3(C)C4=CC(=O)OC(c5ccoc5)[C@]4(C)CCC23)C1(C)C (some centres undefined)
inactive: Potency [16] | outcome [17] | activity change, negative = inhibition [11] -24.5% and -12.6% and 0.61% | Potency [12] | Potency [13] | Potency [14]
inactive and 2.51 µM (active): Potency [9]
6.99% and 9.73% and 16%: max response [11, 20]
6.31 µM (active) and inactive: Potency [10]
-14.8% and -4.52% and 18.3%: max response [11, 21]
